Shiga toxin inh = inhibitors of Shiga toxin in Vero cells; Vero cells, Shiga toxin protein synthesis inhibition reporter; inhibition, % at 38.7 µM; AID 2315; hit rate 9.2% among 290,000; in the data active = inhibition mostly above about 28%, no sharp cut-off; inactive = mostly below about 43%; note: 0% is about no effect
Pf growth 48h = P. falciparum growth inhibition at 48 hours (one generation); P. falciparum luciferase growth in erythrocytes, 48 h; hit rate 5.9% among 310,000; Potency, µM (highest dose often 28.7 µM), without a hit: at the highest dose activity change, negative = inhibition, most hits filed as inhibitors; note: potency is the fitted concentration of half-maximal effect; % is set by controls: 0 for no effect and ±100 for the full control effect
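In quantitative HTS format, infected erythrocytes bearing luciferase-reporter parasites were treated for a single generation at 37 C. Luminescence after adding detection reagent served as the growth measure.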
Cycloheximide cs = affects cycloheximide protein synthesis inhibition readout, counter-screen; cell reporter, cycloheximide protein synthesis inhibition counterscreen; max response, %; hit rate 12% among 300,000; in the data active = max response mostly above about 13%, no sharp cut-off; inactive = mostly below about 14%; note: read at 38.3 µM for the half of the compounds with a filed dose; 0% is about no effect
AMA1-RON2 inh = AMA1-RON2 (P. falciparum) interaction inhibition; hit rate 0.2% among 360,000; AlphaScreen AMA1-biotinylated RON2 peptide binding; Potency, µM (titrated, usually from 58.2 µM), for the others: top-dose activity change, negative = inhibition, usual class: inhibitors;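 note: potency is the fitted concentration of half-maximal effect; 0% = vehicle wells and -100% = peptide control; nearly all actives have a fitted effect of over 45% in size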
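AMA1 (3D7) with his tag at 25 nM final met compounds first, then biotinylated RON2 peptide at 25 nM; detection used donor plus acceptor beads, 10 µg/mL apiece, read by AlphaScreen after 30 min at room temperature.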
SARS PLpro yeast = blocks SARS-CoV papain-like protease in a yeast assay; Potency, µM (highest dose often 32.9 µM), without a hit: top-dose activity, positive = growth rescue, actives largely listed as activators; S. cerevisiae expressing SARS-CoV PLpro, growth rescue; hit rate 0.19% among 330,000; calls by dose curve; note: potency is the fitted concentration of half-maximal effect; 0% is about no effect; nearly all actives have a fitted effect of over 55% in size
Pf growth 96h = P. falciparum growth inhibition at 96 hours. P. falciparum luciferase reporter growth, 96 h. hit rate 6.9% among 320,000. Potency, µM (titrated, usually from 28.7 µM), for inactives: top-dose activity change, negative = inhibition, usual class: inhibitors; note: potency is the fitted concentration of half-maximal effect; % is set by controls: 0 for no effect and ±100 for the full control effect
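Compounds incubated with erythrocytes infected by luciferase-expressing P. falciparum (2% hematocrit, 0.05% parasitemia final) for 96 hours, 37 C in 5% CO2. Growth inhibition scored as decreased luciferase luminescence.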
Starred values were filed as active, the others as inactive; u = inconclusive; x = not tested or not shown; + = active, no number; ! = not confirmed by another sample; [ ] = another dose, or the depositor's remark. Only some compounds are listed: those with a hit (about 19% of all), similar ones and a draw of the others. Unless noted, calls come from the whole dose curve; as a rule, active = well fitted curve in the direction sought with a large enough effect; inconclusive = small, poorly fitted or top-dose-only effect, or another doubt; inactive = no such curve, though single readings can be large; an effect the other way counts as inactive or inconclusive.

SMILES | Shiga toxin inh | Pf growth 48h | Cycloheximide cs | AMA1-RON2 inh | SARS PLpro yeast | Pf growth 96h
CC(=O)c1cccc(NC(=S)Nc2ccc(F)cc2)c1 | 19 | 401% | 13* | 18% | -1% | 39%
O=C(N/N=C/c1ccccc1)c1cccc2ccccc12 | x | x | x | 7% | x | x
COc1ccc(C(=O)N/C(=C/c2cccs2)c2nc3ccccc3[nH]2)cc1OC | -3 | -19% | 11 | -1% | 1% | 4.7µM*
Cc1cc(C)cc(OCC(=O)O/N=C(\N)c2cccnc2)c1 | 34 | u | 16* | 0% | 0% | 33%
O=C1C(Cl)=C(NCCCN2CCOCC2)C(=O)N1CCc1ccccc1 | 29 | 12% | 24* | 0% | 0% | u
CC(Sc1ccc2c(c1)OCCO2)C(=O)Nc1ccc2c(c1)OCO2 (stereo unspecified) | 30 | -10% | -2 | 10% | -11% | -8%
CCOc1ccccc1NC(=O)CCN(c1ccc(C)cc1)S(=O)(=O)c1ccccc1 | 12 | u | -1 | -19% | 22% | 12µM*
O=C(NCc1ccco1)c1cc([N+](=O)[O-])cc([N+](=O)[O-])c1 | -5 | 8% | -1 | 5% | 1% | 58%
COc1ccc(CNC(=O)CCS(=O)(=O)c2cc3c(cc2Cl)NC(=O)CO3)cc1 | -1 | 3% | 8 | 27% | 1% | 4%
CCCCN(CC(=O)NCCOC)C(=O)Cn1nnc2ccccc21 | -21 | 19% | -4 | -4% | -4% | -18%
CCc1cc(C(=O)c2ccc(C)cc2)c(NC(=O)CCl)s1 | 73* | u | 49* | -23% | -35% | u
Cc1ccc(NC(=S)Nc2cccc(-c3n[nH]c(=S)o3)c2)cc1 | 40* | 2% | 32* | 83% | -1% | 16%
Cc1ccc(/C=C2\C(=O)NC(=O)N(CCc3ccc(F)cc3)C2=O)s1 | 29 | 77% | 6 | 12% | -5% | -9%
CC(C)(C)C(=O)c1c(N)[nH]c(C(=O)c2ccccc2)c1-c1c(F)cccc1F | x | x | x | 49% | x | x
COC(=O)c1ccc(NC(=O)C2CCCN2C(=O)OCc2ccccc2)cc1 (stereo unspecified) | -14 | 3% | -6 | -3% | 3% | 5.9µM*
CCc1cc(SC#N)cc(C)c1NC(=O)CCl | 15 | 13µM* | 1 | -8% | -18% | u
CCCCn1c(SCC(=O)c2c(N)n(C3CC3)c(=O)[nH]c2=O)nc2cc(S(N)(=O)=O)ccc21 | x | 15% | x | 19% | -1% | u
CCOc1ccc(-c2nnc(-c3ccc(OC)cc3)o2)cc1 | 9 | 19% | -1 | -6% | 0% | -11%
CCc1nc(N2CCN(C(=O)c3ccco3)CC2)c2oc3ccccc3c2n1 | -12 | x | -2 | -26% | -5% | u
c1csc(CNc2nc3ccccc3n2CCN2CCOCC2)c1 | 11 | x | -1 | -5% | 4% | x
CC(=O)Nc1cccc(-c2csc(NCc3ccccc3)n2)c1 | 3 | u | 11* | u | -1% | 10µM*
Cc1cc(C(=O)NC(C)C2CCCO2)no1 (stereo unspecified) | -10 | 15% | -4 | -2% | 3% | 14%
CN(C)S(=O)(=O)c1cccc(NC(=S)NC(=O)C2CCCCC2)c1 | 67* | 9% | 41* | -1%[11.6 µM] | -1% | 0%
CCOc1ccccc1NC(=S)NC(=O)C1CC1 | 18 | 5.2µM* | 13 | 5% | 18% | u
C=CCNc1nc(-c2ccc(OC)cc2OC)cs1 | 69* | -30% | 38* | u | 5% | u
SMILES | Shiga toxin inh | Pf growth 48h | Cycloheximide cs | AMA1-RON2 inh | SARS PLpro yeast | Pf growth 96h
CC(=O)N/C(=C\c1ccccc1)C(=O)NC(C)C(=O)O (stereo unspecified) | -9 | -16% | -1 | 1% | 1% | -26%
CN(Cc1ccccn1)C(=O)C1CCC(=O)N(CCc2ccc(Cl)cc2)C1 (stereo unspecified) | -4 | 0% | 1 | -3% | 3% | 1%
Cc1cccc(CC(=O)Nc2ccc(C(=O)N3CCCCC3)cc2)c1 | 20 | 24% | 14* | 3% | -1% | u
O=C(NCCOC(=O)C1COc2ccccc2O1)c1cccnc1 (stereo unspecified) | -12 | 61% | -2 | -1% | 1% | 32%
Oc1ccc2ccccc2c1C=Nc1ccc(Cl)cn1 | 6 | -1% | 4 | 9% | -1% | 13µM*
COc1ccc(-c2ccc(OC)c(OC)c2OC)c(OC)c1OC | x | x | x | 3% | x | x
O=c1[nH]c2ccccc2[n+]([O-])c1-c1ccccc1 | 18 | 10% | 8 | 1% | 2% | 16%
O=C(N/N=C/c1ccccc1F)c1cccc2ccccc12 | 40* | 82% | 21 | -7% | 1% | 0%
CC(C)(C)c1ccc(-c2noc(-c3ccc4c(c3)CCO4)n2)cc1 | 35* | 119% | 21* | 3% | -2% | 183%
CCCCOc1ccc(/C=C/C(=O)OCC(=O)NC(=O)NCC(C)C)cc1OCC | -11 | 0% | 8 | 3% | -22% | 19%
O=C(c1cccc([N+](=O)[O-])c1)C12CN3CN(CN(C3)C1)C2 | 3 | u | 6 | -2% | 0% | 57%
COc1ccc(-n2cnnc2SC(C)C(=O)Nc2cccc([N+](=O)[O-])c2)cc1 (stereo unspecified) | -8 | 26% | 0 | -8% | 10% | u
CCOC(=O)c1cc(-c2ccc3c(c2)OCO3)nc2onc(C)c12 | -4 | 2% | -3 | 10% | -1% | u
Cc1ccc(Cl)cc1N1CCN(C(=O)CSc2nnc3n2C(C)(C)Cc2ccccc2-3)CC1 | -4 | u | -3 | -7% | 23% | u
NC(N)=NC(=O)Cc1c(Cl)cccc1Cl | -15 | u | -1 | -9% | 5% | 1.9µM*!
Cc1cccc(-n2c(C)nc3cc(C(=O)N4CCOCC4)ccc32)c1 | 17 | 11% | 13* | 9% | 0% | 4%
CSc1ccc(-c2cc(=O)c3ccccc3o2)cc1 | 34* | 40% | 40* | 3% | -21% | u
Cc1cc(NC(=O)c2cc3ccccc3o2)ccc1NC(=O)c1ccccc1 | 53 | 16% | 13* | -4% | -9% | -24%
Cc1ccccc1NC(=S)NC(=O)C1CCCCC1 | 45 | u | 19* | 50% | 17% | 72%
Cc1nc(N2CCCCC2)sc1C(=O)c1ccc(SCCO)c([N+](=O)[O-])c1 | 8 | -12% | 17 | u | 1% | 4%

Screening data as filed in PubChem.
